Experimental data taken from PubChem BioAssay (NCATS).
Records with an inconclusive call do not appear. A call without a number means that no potency is given here. Calls of active or inactive are those of the source. Unless noted, the call rests on the fitted dose curve; in most records, active means well fitted curve in the direction sought with a large enough effect; inconclusive means small, poorly fitted or top-dose-only effect, or another doubt; inactive means no such curve, though single readings can be large; an effect the other way counts as inactive or inconclusive.

Experiments:
[1] = biological target: Cytochrome P450 1A2 (Homo sapiens) (UniProt P05177); test: p450-cyp1a2 (AID 410; calls by dose curve; further: potency means the concentration at half of the fitted maximal effect)
Chain of Cytochrome P450 1A2 (Homo sapiens) (P05177 whole entry, looked up): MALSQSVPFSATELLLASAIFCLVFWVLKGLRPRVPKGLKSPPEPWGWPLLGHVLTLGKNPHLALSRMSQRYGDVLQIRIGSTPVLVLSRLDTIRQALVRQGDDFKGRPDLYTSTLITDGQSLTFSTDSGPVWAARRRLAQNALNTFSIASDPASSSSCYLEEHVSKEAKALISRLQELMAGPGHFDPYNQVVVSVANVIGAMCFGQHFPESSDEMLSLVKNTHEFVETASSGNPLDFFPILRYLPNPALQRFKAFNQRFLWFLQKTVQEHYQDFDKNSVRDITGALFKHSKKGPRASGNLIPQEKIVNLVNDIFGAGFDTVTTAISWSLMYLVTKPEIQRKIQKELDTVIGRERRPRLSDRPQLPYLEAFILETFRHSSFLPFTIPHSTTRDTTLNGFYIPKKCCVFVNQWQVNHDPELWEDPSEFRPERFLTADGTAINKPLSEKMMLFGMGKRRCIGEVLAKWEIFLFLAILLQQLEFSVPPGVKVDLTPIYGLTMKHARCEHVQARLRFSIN
Method in brief: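 Luminescent demethylation readout: Luciferin-ME (100uM, equal to Km) turned over by 20nM CYP1A2 for 60 min at room temperature after NADPH regeneration addition, following 10 min compound preincubation. Normalization used 57 uM furafylline as full inhibition.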

[2] = biological target: Mitogen-activated protein kinase 10 (Mus musculus) (UniProt Q61831); test: JNK3 AlphaScreen Assay (AID 530; active means well fitted curve in either direction with a large enough effect, not every such curve was filed as active;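 further: kinase came from lysate of stimulated human HepG2 cells; signal reports phosphorylation of biotinylated GST-cJun 1-79 at Ser73 with 10 µM ATP; series mostly up to about 57 µM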)
Method in brief: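 Phosphorylation of biotinylated GST-cJun(1-79) at Ser73 is measured by AlphaScreen proximity luminescence. Enzyme is JNK3 in HepG2 lysates activated with interleukin-1beta and tumor necrosis factor alpha; ATP is 10 uM final.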

[3] = biological target: Cytochrome P450 3A4 (Homo sapiens) (UniProt P08684); test: qHTS Assay for Activators of Cytochrome P450 3A4 (AID 885); further: nearly all actives have a fitted effect of over 65% in size
Chain of Cytochrome P450 3A4 (Homo sapiens) (P08684 whole entry, looked up): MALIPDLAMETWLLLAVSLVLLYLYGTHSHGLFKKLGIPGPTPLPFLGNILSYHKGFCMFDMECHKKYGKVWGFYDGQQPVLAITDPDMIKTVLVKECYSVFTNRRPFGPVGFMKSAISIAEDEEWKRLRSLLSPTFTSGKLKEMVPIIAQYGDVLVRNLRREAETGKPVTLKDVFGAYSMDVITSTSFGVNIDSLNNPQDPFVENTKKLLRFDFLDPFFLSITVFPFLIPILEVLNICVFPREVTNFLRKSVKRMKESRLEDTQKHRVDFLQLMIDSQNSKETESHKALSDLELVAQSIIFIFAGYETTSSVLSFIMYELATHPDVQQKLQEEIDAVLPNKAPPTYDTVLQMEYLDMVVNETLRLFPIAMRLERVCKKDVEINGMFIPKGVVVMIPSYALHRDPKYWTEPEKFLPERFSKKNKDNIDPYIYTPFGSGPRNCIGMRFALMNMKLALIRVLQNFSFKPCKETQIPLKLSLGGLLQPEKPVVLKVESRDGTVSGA
Method in brief: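 Activators are scored by enhanced luminescence from CYP3A4 conversion of luciferin-PPXE (25uM, equal to KM) to luciferin, after 60 min at RT with an NADPH-regenerating system.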

[4] = biological target: Cytochrome P450 2C9 (Homo sapiens) (UniProt P11712); test: qHTS Assay for Inhibitors and Substrates of Cytochrome P450 2C9 (AID 883); further: potency means the concentration at half of the fitted maximal effect; nearly all actives have a fitted effect of over 60% in size
Chain of Cytochrome P450 2C9 (Homo sapiens) (P11712 whole entry, looked up): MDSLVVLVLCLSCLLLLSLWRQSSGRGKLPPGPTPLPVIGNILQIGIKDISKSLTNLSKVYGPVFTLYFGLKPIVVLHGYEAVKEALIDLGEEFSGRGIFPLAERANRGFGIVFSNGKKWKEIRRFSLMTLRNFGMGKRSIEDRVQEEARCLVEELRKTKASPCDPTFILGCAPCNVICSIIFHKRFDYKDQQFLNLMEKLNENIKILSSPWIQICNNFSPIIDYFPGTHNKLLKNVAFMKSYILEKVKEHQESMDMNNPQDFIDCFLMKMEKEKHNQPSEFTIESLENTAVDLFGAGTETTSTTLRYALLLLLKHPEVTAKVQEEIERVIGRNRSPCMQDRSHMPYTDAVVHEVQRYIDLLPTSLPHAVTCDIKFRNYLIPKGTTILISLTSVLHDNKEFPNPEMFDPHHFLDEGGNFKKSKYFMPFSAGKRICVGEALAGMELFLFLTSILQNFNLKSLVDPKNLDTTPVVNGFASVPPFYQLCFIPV
Method in brief: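 A luminogenic readout tracked human CYP2C9 (10nM) converting deoxyluciferin (100uM, at KM) in 25mM KPO4 during 60 min at 37C with regenerated NADPH. Values normalized to 57uM sulphaphenazole as complete inhibition.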

SMILES: CCCC[C@@H]1C[C@H]1C(NC(=O)Cc1ccccc1)c1ccc(-c2ccccc2)cc1 (stereo partly specified)
- Potency [1]: inactive
- Potency [2]: inactive
- Potency [3]: inactive

SMILES: CC(C)c1cccc2c([Si](C)(C)C)c3c(nc12)-c1cccc(=O)n1C3
- Potency [1]: 15.8 µM (active)
- Potency [4]: 2 µM (active)
- Potency [3]: inactive
